The record followed here is PubChem BioAssay (EPA / NIEHS).

Several values for one entry are separate records, joined by “and”; a condition that tells them apart may be missing. Equal entries are not always repeated. Records with an inconclusive call do not appear. Some structures have more than one record in an assay (separate samples or runs), and their calls can disagree. Activity calls are given as the source filed them. The calls were made as follows, unless noted: active = hit-call score of the fitted dose curve at least 0.9, where 1 is the maximum; inactive = score below 0.9.

Assay [1] is described as follows: ACEA_ER_80hr: ACEA Biosciences xCELLigence Real-Time Cell Analysis on Estrogen Receptor Agonism for Proliferation (AID 2282667; active = hit-call score of the fitted dose curve at least 0.9, where 1 is the maximum). As to conditions: T47D proliferation, impedance (xCELLigence), 80 h. The gist of the method:
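Estrogen-driven proliferation is captured as electrode impedance in T47D cells 80 h after compound addition. Test articles ran at 8 concentrations, 1:4 dilutions from 100 uM final, in two replicate plates.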

The nature of assay [2]: APR_HepG2_CellCycleArrest_24hr: Apredica 24-hour HepG2 Assay for Cell Cycle Arrest (AID 2282905).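 Also: cell cycle arrest scored as ratio of 2N to 4N nuclear DNA content.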 The settings on record: imaging, actives raise or lower the signal. The method in brief: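 Compounds (0.39 to 200 uM, final DMSO 0.5% v/v) are applied to HepG2 cells for 24 hours; cells are then fixed, permeabilized and nuclei labeled with Hoechst 33342. Automated imaging measures DNA content, and activity is fitted in both directions against DMSO.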

Assay [3] is described as follows: APR_HepG2_NuclearSize_24hr: Apredica 24-hour HepG2 Assay for Nuclear Size (AID 2282907). As to conditions: high-content imaging, actives raise or lower the signal. The method in brief: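 Nuclear size is measured by fluorescence high-content imaging of Hoechst-labelled HepG2 nuclei after 24 hr of treatment (0.39–200 uM, 0.5% DMSO). Cells are fixed in 3.7% formaldehyde before staining, and DMSO serves as the baseline for bidirectional curve fitting.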

Assay [4] can be described thus: APR_HepG2_CellLoss_24hr: Apredica 24-hour HepG2 Assay for Cell Loss (AID 2282908).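 As to AC50: fit in both directions so a hit may be cell loss or gain.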 As to conditions: high-content imaging. The method in brief: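 Nuclear count serves as the viability measure: treated cells are fixed, permeabilized and labelled with Hoechst 33342, and six images per well are analysed to identify valid nuclei. Doses span 0.39–200 uM, and activity in either direction is scored against DMSO.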

Assay [5] is described as follows: APR_HepG2_MicrotubuleCSK_24hr: Apredica 24-hour HepG2 Assay for Microtubule CSK Stabilty (AID 2282909). The settings on record: HepG2 microtubule cytoskeleton imaging, actives raise or lower the signal. The gist of the method: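 Compounds were applied to HepG2 cells for 24 hours across 0.39–200 uM in duplicate, with final DMSO at 0.5% v/v. Fixed, permeabilized cells were labeled for alpha-tubulin and nuclei, and tubulin fluorescence was quantified by imaging, fitted bidirectionally against DMSO.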

Assay [6] in a line: APR_HepG2_MitoticArrest_24hr: Apredica 24-hour HepG2 Assay for Mitotic Arrest (AID 2282910). The settings on record: high-content imaging, actives raise or lower the signal. The method in brief:
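HepG2, 24 hr dosing, 0.39–200 uM, 0.5% DMSO final. Formaldehyde-fixed, Triton-permeabilised, anti-phospho-histone H3 plus Hoechst. ArrayScan imaging at 20x; bidirectional fit vs DMSO baseline.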

Assay [7] is described as follows: APR_HepG2_MitoMembPot_24hr: Apredica 24-hour HepG2 Assay for Mitochondrial Membrane Potential (AID 2282911). The settings on record: imaging, actives raise or lower the signal. The method in brief: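 Mitochondrial dye uptake (MitoTracker Red CMXRos, 250 nM, 30 min pre-fixation) in HepG2 after 24 hr compound exposure, 0.39–200 uM; ArrayScan images at 20x, activity fitted in both directions relative to DMSO.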

Assay [8] in a line: APR_HepG2_MitoMass_24hr: Apredica 24-hour HepG2 Assay for Mitochondrial Mass (AID 2282912). The settings on record: high-content imaging, actives raise or lower the signal. The method in brief:
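After 24 hr of treatment at 0.39 to 200 uM, HepG2 cells take up 250 nM MitoTracker Red CMXRos for 30 min and are then fixed with 3.7% formaldehyde. Per-well images are quantified, and any change in either direction is scored against solvent.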

Assay [9] is described as follows: APR_HepG2_p53Act_24hr: Apredica 24-hour HepG2 Assay for p53 Activation (AID 2282913).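 Also: p53 protein immunofluorescence averaged per cell in HepG2 with Hoechst nuclei.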 As to conditions: high-content imaging, actives raise or lower the signal. The method in brief: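 Following 24 hr dosing of HepG2 at 0.39–200 uM, the cells undergo formaldehyde fixation, Triton permeabilization and multiplexed antibody labeling that includes p53 (Cy5). Signal from the imaging is referenced to DMSO solvent controls.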

Assay [10] can be described thus: APR_HepG2_CellCycleArrest_72hr: Apredica 72-hour HepG2 Assay for Cell Cycle Arrest (AID 2282914). As to conditions: high-content imaging, actives raise or lower the signal. The gist of the method:
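Using multiplexed high-content imaging, HepG2 nuclei stained with Hoechst 33342 (2 ug/mL) were analysed for DNA content after fixation and permeabilization. Treatment lasted 72 hr across 0.39–200 uM in duplicate with final DMSO 0.5% v/v; DMSO served as negative control.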

Assay [11] in a line: APR_HepG2_CellLoss_72hr: Apredica 72-hour HepG2 Assay for Cell Loss (AID 2282915). The settings on record: high-content imaging. The gist of the method:
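HepG2 cells exposed 72 h to compound at 0.39–200 uM (10 concentrations, duplicate) in 0.5% DMSO. Fixed with 3.7% formaldehyde and Hoechst 33342-stained. Imaged at 20x; nuclear count gives cell number, fitted bidirectionally versus DMSO.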

A short description of assay [12]: APR_HepG2_P-H2AX_72hr: Apredica 72-hour HepG2 Assay for H2AX Phosphorylation (AID 2282916).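 Also: phospho-histone H2A.x immunostain intensity per cell marking DNA damage.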 As to conditions: imaging, actives raise or lower the signal. The gist of the method: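 Human hepatoma HepG2 cells are dosed across ten concentrations (0.39 to 200 uM, 0.5% v/v DMSO) and incubated 72 hr. Phospho-histone H2A.x is then detected by antibody staining alongside c-Jun and Hoechst, and quantified by automated fluorescence imaging.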

Assay [13] can be described thus: APR_HepG2_MitoMembPot_72hr: Apredica 72-hour HepG2 Assay for Mitochondrial Membrane Potential (AID 2282917). The settings on record: imaging, actives raise or lower the signal. The gist of the method: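 HepG2 cells dosed 72 hr with compound at 0.39–200 uM in duplicate, 0.5% v/v DMSO final. Mitochondria stained with 250 nM MitoTracker Red CMXRos for 30 min before formaldehyde fixation, imaged by high-content fluorescence; bidirectional fit versus DMSO.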

The nature of assay [14]: APR_HepG2_MitoticArrest_72hr: Apredica 72-hour HepG2 Assay for Mitotic Arrest (AID 2282918). The settings on record: high-content imaging, actives raise or lower the signal. The gist of the method: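 Using high-content imaging of fixed HepG2 cells, phospho-histone H3 signal was measured following a 72 hr incubation with ten-point compound dilutions up to 200 uM. DMSO served as the negative control and baseline for bidirectional curve fitting.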

Assay [15] is described as follows: APR_HepG2_MicrotubuleCSK_72hr: Apredica 72-hour HepG2 Assay for Microtubule CSK Stabilty (AID 2282919). As to conditions: HepG2 microtubule cytoskeleton, high-content imaging, actives raise or lower the signal. The gist of the method:
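HepG2, 72 hr cmpd exposure, 0.39–200 uM (10 pts, duplicate), 0.5% DMSO. 3.7% formaldehyde fix, 0.5% Triton perm, anti-alpha-tubulin/Cy5 plus Hoechst. HCS fluorescence intensity; bidirectional fit vs DMSO baseline; taxol as positive control.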

A short description of assay [16]: APR_HepG2_P-H2AX_24hr: Apredica 24-hour HepG2 Assay for H2AX Phosphorylation (AID 2282920). The settings on record: high-content imaging, actives raise or lower the signal. The method in brief:
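Human HepG2 liver cells, treated 24 hr with test chemicals (0.39–200 uM, final DMSO 0.5% v/v), are fixed and co-stained for phospho-H2A.x and c-Jun with Hoechst. Imaged intensity is fitted in both directions against DMSO controls.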

Assay [17] is described as follows: APR_HepG2_StressKinase_72hr: Apredica 72-hour HepG2 Assay for Stress Kinase (AID 2282921). The settings on record: HepG2 stress kinase (phospho-c-Jun) imaging, actives raise or lower the signal. The gist of the method:
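After a 72 h compound treatment spanning 0.39 to 200 uM, formaldehyde-fixed cells are labelled for phosphorylated c-Jun and nuclei, imaged by automated fluorescence microscopy, and activity is fitted in both directions relative to DMSO controls.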

A short description of assay [18]: APR_HepG2_StressKinase_24hr: Apredica 24-hour HepG2 Assay for Stress Kinase (AID 2282922). As to conditions: HepG2 stress kinase (phospho-c-Jun) imaging, actives raise or lower the signal. The gist of the method:
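Read-out: phospho-c-Jun immunofluorescence (Cy3 secondary) quantified by high-content imaging at 20x, nuclei defined by Hoechst 33342. Human HepG2 liver cells dosed 24 hr, 0.39–200 uM, DMSO 0.5% v/v; gain or loss of signal fitted relative to DMSO.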

Assay [19] in a line: APR_HepG2_p53Act_72hr: Apredica 72-hour HepG2 Assay for p53 Activation (AID 2282923).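 Also: average cellular p53 protein immunofluorescence intensity in HepG2 cells.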 As to conditions: high-content imaging, actives raise or lower the signal. The method in brief:
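Imaging-based endpoint: after 72 hr compound exposure (up to 200 uM, 0.5% DMSO), fixed and permeabilized monolayers were labelled with anti-p53 antibody and imaged; signal change in either direction was fitted relative to DMSO controls.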

A short description of assay [20]: APR_HepG2_MitoMass_72hr: Apredica 72-hour HepG2 Assay for Mitochondrial Mass (AID 2282924).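 Also: MitoTracker Red CMXRos stain intensity per cell imaged as mitochondrial mass.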 As to conditions: high-content imaging, actives raise or lower the signal. The gist of the method: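 Read-out: MitoTracker Red fluorescence intensity from automated imaging (20x, six fields per well) in human HepG2 liver cells. Dosing ran 72 hr, 0.39–200 uM, 0.5% DMSO; bidirectional curve fitting versus DMSO baseline.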

`Oc1cccc(O)c1`: the result in assay [1], in assay [2], in assay [3], in assay [4], in assay [5] and in assay [6] was inactive. In addition, the result in [7], in assay [8], in assay [9], in [10], in assay [11] and in assay [12] was inactive. Further, the call in [13], in [14], in assay [15], in assay [16], in [17] and in [18] was inactive. Further, the result in assay [19] and in assay [20] was inactive.

In the case of `c1ccc2c(c1)Cc1ccccc1-2`, the compound was classed as inactive in assay [1], in assay [2], in assay [3], in assay [4], in assay [5] and in [6]. Also, the call in assay [7], in assay [8], in assay [9], in assay [10], in assay [11] and in assay [12] was inactive. Besides, the call in [13], in [14], in assay [15], in assay [16], in [17] and in assay [18] was inactive. For the same compound, the compound was classed as inactive in [19] and in assay [20].

Take `CC#C[C@]1(O)CC[C@H]2[C@@H]3CCC4=CC(=O)CCC4=C3[C@@H](c3ccc(N(C)C)cc3)C[C@@]21C`: in assay [1], the AC50 is 132 nM (active) and 56 nM (active) and 36.7 nM (active). The call in assay [2], in assay [3], in assay [4], in assay [5], in assay [6] and in assay [7] was inactive. Moreover, the outcome in [8], in assay [9], in [10], in [11], in assay [12] and in assay [13] was inactive. The compound was called inactive in [14], in assay [15], in assay [16], in [17], in assay [18] and in [19]. Besides, the result in assay [20] was inactive.

Regarding `CCC(C)(C)C1CCC(O)CC1` (stereo unspecified), the AC50 in [1] was 2.38 µM (active) and 336 nM (active); in [4], 99.8 µM (active); in assay [9], 122 µM (active); in assay [11], 122 µM (active); in assay [12] it was 112 µM (active); in [14], 102 µM (active). The AC50 in assay [16] is 114 µM (active); in assay [19] it was 105 µM (active). The outcome in assay [1], in [2], in assay [3], in assay [5], in assay [6] and in assay [7] was inactive. Besides, the outcome in [8], in assay [10], in assay [13], in assay [15], in assay [17] and in assay [18] was inactive. Besides, the compound was classed as inactive in assay [20].

In the case of `Cc1oc(-c2ccccc2)nc1CCOc1ccc(C[C@H](Nc2ccccc2C(=O)c2ccccc2)C(=O)O)cc1`, the compound was classed as inactive in assay [1], in assay [2], in assay [3], in [5], in assay [8] and in assay [15]. Also, the compound was classed as inactive in assay [17], in [18] and in assay [20]. For the same compound, the AC50 in assay [4] is 84.9 µM (active); in assay [6], 84.9 µM (active); in [7], 109 µM (active); in assay [9] it was 107 µM (active); in assay [10], 82.7 µM (active); in assay [11], 53.3 µM (active). The AC50 was 59 µM (active) in assay [12]; 120 µM (active) in assay [13]; 67.8 µM (active) in assay [14]; 81.7 µM (active) in assay [16]; 95.7 µM (active) in [19].

Regarding `O=C(OCCOCCOC(=O)c1ccccc1)c1ccccc1`, the compound was called inactive in assay [1], in assay [2], in assay [3], in [4], in assay [5] and in [6]. The compound was called inactive in [7], in assay [8], in assay [9], in assay [10], in [11] and in assay [12]. The compound was classed as inactive in assay [13], in [14], in assay [15], in assay [16], in assay [17] and in assay [18]. For the same compound, the compound was classed as inactive in assay [19] and in [20].
